# TDP1 cell CPT = growth inhibition of DT40 Tdp1-/-;hTDP1 cells with camptothecin (screen for TDP1 inhibitors) | chicken DT40 Tdp1-/-;hTDP1 cells + 20 nM CPT, ATP luminescence, 48 h | Potency, µM (top dose mostly 46.2 µM), for the others: top-dose activity change, negative = growth inhibition, hits mostly inhibitors | actives 12% (n = 420,000); note: potency is the fitted concentration of half-maximal effect; nearly all actives have a fitted effect of over 55% in size
#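 Cell growth measured by CellTiter-Glo luminescence after a minimum 48 h, 37 C compound exposure with 20 nM CPT in Tdp1-knockout DT40 cells stably expressing hTDP1, seeded 400/well; qHTS titration format.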
# TDP1 cell noCPT = qHTS for Inhibitors of human tyrosyl-DNA phosphodiesterase 1 (TDP1): qHTS in cells in absence of CPT; Potency, µM (titrated, usually from 46.2 µM), for the others: top-dose activity change, negative = growth inhibition, most hits filed as inhibitors; AID 686978, 2013; DT40 Tdp1-/- hTDP1 cells, no CPT, ATP luminescence, 48 h; actives 15% (n = 420,000); note: potency is the fitted concentration of half-maximal effect; nearly all actives have a fitted effect of over 55% in size
#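 Luminescent ATP content (CellTiter-Glo) served as the growth readout. Knockout chicken DT40 cells expressing human TDP1 were exposed to compounds without camptothecin for a minimum 48 hr at 37 °C.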
# Gal4-VP16 FLuc = Gal4-VP16 reporter inhibition counter-screen; Drosophila S2 Gal4-VP16 UAS-luciferase, luminescence, 20 h; Potency, µM (highest dose often 53.6 µM), inactives show at the top dose activity, negative = inhibition, actives largely listed as inhibitors; actives 3.5% (n = 310,000); AID 2546;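 note: Gal4-VP16 expression switched on by copper sulfate through the metallothionein promoter; potency is the fitted concentration of half-maximal effect; nearly all actives have a fitted effect of over 50% in size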
# IL-1B inflam inh = inhibitors of inflammasome signaling (IL-1 beta secretion). THP-1 LPS/ATP IL-1B secretion, AlphaLISA, 16 h; hits give low values. activity change, % at 57.5 µM. actives 4.7% (n = 360,000). AID 743279; in the data active = activity change below about -50%; inconclusive = mostly about -30% to -49%
#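 THP-1 cells pretreated 1 hr with compounds (up to 57.5 uM final), then stimulated with LPS (250 ng/mL final) plus ATP (1.25 mM final); secreted IL-1B measured by AlphaLISA after 16 hr, decreased signal indicating inhibition.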
# RORgamma inh = ROR gamma (mouse) transcription inhibition. P51450. Drosophila S2 Gal4-RORgamma UAS-luciferase reporter, 20 h. Potency, µM (highest dose often 53.6 µM), without a hit: top-dose activity change, negative = inhibition, most hits filed as inhibitors. actives 5.4% (n = 310,000); note: potency is the fitted concentration of half-maximal effect; nearly all actives have a fitted effect of over 60% in size
# Target sequence (P51450 whole entry, looked up, the tested form may be a part): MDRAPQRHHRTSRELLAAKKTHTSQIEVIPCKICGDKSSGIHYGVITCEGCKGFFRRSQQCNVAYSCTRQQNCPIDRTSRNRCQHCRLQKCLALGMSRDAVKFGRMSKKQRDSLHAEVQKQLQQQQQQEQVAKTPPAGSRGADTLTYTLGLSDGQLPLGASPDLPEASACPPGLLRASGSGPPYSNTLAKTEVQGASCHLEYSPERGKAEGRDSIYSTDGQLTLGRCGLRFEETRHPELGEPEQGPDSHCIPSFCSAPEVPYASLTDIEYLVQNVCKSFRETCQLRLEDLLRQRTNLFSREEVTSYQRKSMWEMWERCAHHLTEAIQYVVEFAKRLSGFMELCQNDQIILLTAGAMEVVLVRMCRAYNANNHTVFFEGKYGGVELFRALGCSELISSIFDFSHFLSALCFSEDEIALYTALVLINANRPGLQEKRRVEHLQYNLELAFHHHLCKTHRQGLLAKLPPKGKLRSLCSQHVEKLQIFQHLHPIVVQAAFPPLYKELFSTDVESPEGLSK
#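 Schneider cells (Drosophila), stable Gal4 DBD–ROR gamma + UAS-luc; 1 hr cmpd preincubation; Cu2+ induction 700 uM final; 20 hr ambient; luminescence.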
# ELG1 repair inh = blocks ELG1-dependent DNA repair in HEK293T cells | HEK293T ELG1-luciferase reporter, luminescence, 16 h; DNA damage induced by 5-fluorouridine | Potency, µM (series often up to 46.1 µM), without a hit: at the highest dose activity change, negative = inhibition, usual class: inhibitors | actives 2.3% (n = 330,000) | AID 504467; note: potency is the fitted concentration of half-maximal effect; nearly all actives have a fitted effect of over 55% in size
#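 HEK293T cells expressing luciferase-tagged ELG1 (2,000/well) received 5-Fluorouridine plus compound or DMSO for 16 hr at 37 °C. Luciferase was read by ONE-Glo luminescence after 30 min at room temperature.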
# * hit, by the source's call; u = inconclusive; x = no result given. Hits are enriched below; roughly 21% of the tested compounds scored in any of these assays. Unless noted, calls come from the whole dose curve; as a rule, active = well fitted curve in the direction sought with a large enough effect; inconclusive = small, poorly fitted or top-dose-only effect, or another doubt; inactive = no such curve, though single readings can be large; an effect the other way counts as inactive or inconclusive. % is set by controls: 0 for no effect and ±100 for the full control effect.
SMILES,TDP1 cell CPT,TDP1 cell noCPT,Gal4-VP16 FLuc,IL-1B inflam inh,RORgamma inh,ELG1 repair inh
CN1CCN(c2ncncc2-c2ccc(N(C)C)cc2)CC1,u,-10%,7%,x,2%,x
COc1ccc(NC(=O)c2cc(C3CCCCN3S(=O)(=O)Cc3ccccc3)on2)c(C)c1 (stereo unspecified),-84%,-94%,x,2,x,x
CCOC(=O)c1cc(S(=O)(=O)NCc2ccc(OC)cc2)[nH]n1,-14%,-23%,x,x,x,x
Cc1cc(C)nc(N/N=C/C=C/c2ccccc2)n1,u,u,7.9µM*,0,1.3µM*,u
N#C/C(=C\c1ccc(O)c(O)c1)C(=O)NCCCCc1ccccc1,6.7µM*,8.4µM*,32µM*,x,u,x
O=C(COC(=O)c1ccc2ccccc2n1)Nc1ccccc1F,-1%,17%,x,19,x,-5%
COCCNC(=O)NC(=O)CSc1nc(C)c(C)c(C)n1,3%,-1%,-11%,19,3%,-6%
N/C(Cc1ccc([N+](=O)[O-])cc1)=N\OC(=O)CC1CCCCC1,u,u,13µM*,-3,13µM*,2%
COc1ccc(NC2CCCN(C(=O)c3ccccc3N3CCOCC3)C2)cc1OC (stereo unspecified),-22%,-17%,15%,14,-10%,-2%
Cc1cc(N2C(=O)C=CC2=O)c([N+](=O)[O-])cc1C,0.82µM*,1.8µM*,4.5µM*,-3,7.1µM*,u
COc1ccccc1C1CCN(C(=O)c2ccc(C(C)(C)C)cc2)CC1,u,16µM*,u,-92*,57%,u
COc1cc(/C=C/CNC[C@H]2O[C@@H](n3cnc4c(=O)[nH]c(N)nc43)[C@H](O)[C@@H]2O)ccc1O,-6%,u,x,0,x,x
CCCCCC[C@@H](CCC)C(=O)O,13%,-3%,x,x,x,x
C[C@H]1CN([C@@H](C)CO)C(=O)c2cccc(NC(=O)Nc3ccc(C(F)(F)F)cc3)c2O[C@H]1CN(C)C,21µM*,u,x,-9,x,24%
CCN(CC)CCN(C)C(c1cc2ccccc2o1)c1nnnn1C(C)(C)C (stereo unspecified),u,u,x,13,x,x
CCC(C(=O)NC1CCCC1)N(C(=O)c1snc(C(N)=O)c1N)c1ccc(C)cc1C (stereo unspecified),u,18µM*,-14%,-8,20%,u
COc1ccc(/C=N/NC(=S)Nc2cc(S(=O)(=O)N3CCOCC3)ccc2N2CCOCC2)cc1O,9.2µM*,u,u,0,u,7.3µM*
C#CCOc1c(Cl)cc(/C=C2/C(=O)ON=C2C)cc1OCC,u,u,2%,11,26%,-2%
COc1ccc(-n2cc(C(=O)Nc3cc([N+](=O)[O-])ccc3OC)c3ccccc3c2=O)cc1,-1%,-18%,-22%,-1,2%,u
O=C(Nc1ccccc1)C12CC3CC(C1)CC(n1cnc([N+](=O)[O-])n1)(C3)C2,-6%,-2%,-9%,22,12%,-5%
COCCCNC(=O)C[C@H]1C[C@H](C(=O)N2CCOCC2)[C@@]2(CCC3CCCC3)c3[nH]c4cc(CCC(=O)N(C)C)ccc4c3CCN2C1=O,0%,-8%,x,18,x,u
Cc1ccc(CC(=O)O/N=C(\N)Cc2ccc([N+](=O)[O-])cc2)cc1,7%,-27%,u,-10,0%,6%
Fc1ccc(-c2cnc3n2CCCCC3)cc1,-21%,u,-15%,-17,11µM*,u
Cc1cc(=O)[nH]c2nnc(SCC(=O)Nc3ccc(F)cc3F)n12,8%,-3%,x,x,x,x
COc1cc(C=O)ccc1OCCCOc1ccccc1C(=O)O,-1%,3%,6.3µM*,4,1.4µM*,u
SMILES,TDP1 cell CPT,TDP1 cell noCPT,Gal4-VP16 FLuc,IL-1B inflam inh,RORgamma inh,ELG1 repair inh
O=C(NNC(=O)c1cc2ccccc2o1)c1ccc(F)cc1,0%,4%,x,-7,x,u
CN(C)c1ccc(C2CNC(c3ccc(Cl)c([N+](=O)[O-])c3)c3[nH]c4ccccc4c32)cc1 (stereo unspecified),23µM*,18µM*,3%,-25,-6%,u
CC(C(=O)Nc1nc2ccccc2[nH]1)N1C(=O)C2CC=CCC2C1=O (stereo unspecified),-2%,-8%,-6%,0,10µM*,4%
Cc1ccc(S(=O)(=O)OCCc2ccccc2)cc1,x,x,-14%,x,2%,x
Cc1ccc(NC(=O)c2sc3nc(C)cc(C)c3c2N)cc1,-3%,u,-23%,16,-13%,u
COc1ccc(NC(=O)CSc2nnc(-c3cccnc3)o2)c(OC)c1,-29%,4%,x,-1,x,10%
Cc1ccc2nc(CSc3nnc(Nc4ccccc4F)s3)cc(=O)n2c1,u,16µM*,-6%,0,44%,u
O=C(COC(=O)c1cccc(O)c1)Nc1ccc(S(=O)(=O)N2CCOCC2)cc1,-4%,10%,x,u,x,-6%
Cc1cc(Nc2ccc(Cl)cc2)nc(-c2ccccc2O)n1,u,26µM*,19%,-23,40%,-1%
COc1ccc(C(C)(NC(C)=O)c2nc(-c3cnc4ccccc4c3)cs2)cc1 (stereo unspecified),u,u,x,-12,x,x
CC(C)c1nc2ccc(Br)cn2c1NC1CCCC1,-2%,-1%,u,17,7.1µM*,u
CN1CCN(CCOC2Cc3ccccc3Sc3ccc(Cl)cc32)CC1 (stereo unspecified),u,21µM*,-17%,-71*,19%,6%

# Screening data: PubChem, National Center for Advancing Translational Sciences (NCATS)
